Shown are actives, neighbours in structure and some others; about 6.9% of the full set was active somewhere.
VDR inh: blocks the human vitamin D receptor; P11473; VDR-SRC2-3 peptide fluorescence polarization, 2 h; Potency, µM, for inactives: max response, negative = inhibition, usual class: inhibitors; hit rate 0.93% among 400,000; AID 504847; further: on the % scale 0 is the no-effect control and ±100 the full control effect
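VDR–SRC2-3 interaction, FP format. Cmpds 23 nl via pintool, brief spin, 2 h ambient incubation.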
PLK1 PBD inh: PLK1 (human) polo-box domain binding inhibition. P53350. Plk1 PBD binding of FITC phosphopeptide, fluorescence polarization. Potency, µM, without a hit: max response, negative = inhibition, most hits filed as inhibitors. hit rate 2.8% among 360,000. AID 720504; further: series mostly up to about 57 µM; on the % scale 0 is the no-effect control and ±100 the full control effect; nearly all actives have a fitted effect of over 65% in size
JMJD2A Tudor inh: inhibitors of human JMJD2A Tudor domain. AID 504339. O75164. AlphaScreen JMJD2A-Tudor / H3K4me3 peptide binding. Potency, µM (series often up to 114 µM), without a hit: top-dose activity change, negative = inhibition, usual class: inhibitors. hit rate 4.4% among 390,000; further: on the % scale 0 is the no-effect control and ±100 the full control effect; nearly all actives have a fitted effect of over 50% in size
Target sequence (O75164 whole entry, looked up, the tested form may be a part): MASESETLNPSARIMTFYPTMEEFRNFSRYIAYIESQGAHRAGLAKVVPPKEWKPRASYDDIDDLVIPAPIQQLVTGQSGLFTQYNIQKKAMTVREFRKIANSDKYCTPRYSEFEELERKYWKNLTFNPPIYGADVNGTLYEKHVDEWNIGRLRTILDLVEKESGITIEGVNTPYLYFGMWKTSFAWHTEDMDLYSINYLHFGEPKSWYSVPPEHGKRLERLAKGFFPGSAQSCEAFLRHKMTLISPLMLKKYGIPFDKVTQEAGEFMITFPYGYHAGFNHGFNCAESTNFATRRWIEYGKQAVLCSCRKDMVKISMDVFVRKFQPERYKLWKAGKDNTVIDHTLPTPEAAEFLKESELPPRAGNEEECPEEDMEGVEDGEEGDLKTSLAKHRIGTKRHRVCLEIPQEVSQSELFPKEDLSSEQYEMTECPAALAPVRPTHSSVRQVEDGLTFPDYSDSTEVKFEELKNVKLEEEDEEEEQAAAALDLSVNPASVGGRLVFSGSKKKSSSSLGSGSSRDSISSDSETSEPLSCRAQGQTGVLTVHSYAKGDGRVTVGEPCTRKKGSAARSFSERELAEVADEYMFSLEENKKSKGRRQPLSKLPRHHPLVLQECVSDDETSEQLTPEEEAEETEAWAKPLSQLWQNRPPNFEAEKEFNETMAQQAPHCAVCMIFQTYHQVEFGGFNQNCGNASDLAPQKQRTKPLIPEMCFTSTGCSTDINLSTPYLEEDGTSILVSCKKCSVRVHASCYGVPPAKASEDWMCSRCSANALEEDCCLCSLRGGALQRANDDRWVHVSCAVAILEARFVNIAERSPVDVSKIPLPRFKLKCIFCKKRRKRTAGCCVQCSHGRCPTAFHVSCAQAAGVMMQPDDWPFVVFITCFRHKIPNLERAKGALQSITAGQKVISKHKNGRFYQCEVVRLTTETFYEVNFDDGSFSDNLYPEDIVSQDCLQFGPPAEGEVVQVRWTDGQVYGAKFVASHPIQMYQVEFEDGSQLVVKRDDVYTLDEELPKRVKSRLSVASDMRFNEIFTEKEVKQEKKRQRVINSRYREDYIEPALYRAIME
L3MBTL1 inh: inhibitors of human L3MBTL1 | Q9Y468 | AlphaScreen L3MBTL1–H3K9me1 peptide binding | Potency, µM (doses to about 57.1 µM), without a hit: at the highest dose activity, negative = inhibition, usual class: inhibitors | hit rate 0.66% among 230,000 | AID 485360; further: on the % scale 0 is the no-effect control and ±100 the full control effect; nearly all actives have a fitted effect of over 60% in size
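First, the protein-peptide complex forms for 30 min at room temperature (L3MBTL1 50 nM, biotinylated H3K9me1 peptide 75 nM). Next, compounds are pin-transferred and incubated 30 min. Finally, AlphaScreen beads are added and read after 30 min.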
BAZ2B block: BAZ2B (human) inhibition; AlphaScreen BAZ2B-H3K14Ac peptide displacement; hit rate 4.4% among 360,000; Potency, µM (titrated, usually from 114 µM), for the others: top-dose activity change, negative = inhibition, hits mostly inhibitors; AID 504333; Q9UIF8; further: on the % scale 0 is the no-effect control and ±100 the full control effect; nearly all actives have a fitted effect of over 60% in size
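Multi-concentration screen (max 110 uM) measuring displacement of acetylated histone H3 peptide from BAZ2B by AlphaScreen, using 50 nM protein, 50 nM peptide and 10 ug/mL streptavidin donor plus Ni-chelate acceptor beads.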
HP1b binding inh: blocks HP1-beta chromodomain binding to methylated histone tails | P83916 | AlphaScreen HP1-beta / biotin-H3K9me3 peptide binding | Potency, µM (top dose mostly 114 µM), inactives show at the top dose activity change, negative = inhibition, hits mostly inhibitors | hit rate 0.56% among 390,000; further: nearly all actives have a fitted effect of over 70% in size
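AlphaScreen: HP1-beta (50 nM) preformed 30 min with biotin-H3(1-18)K9me3 peptide (50 nM) in PBS pH 7.4, 0.01% Tween-20. Compound added for 30 min at RT, then streptavidin donor/nickel chelate acceptor beads (10 ug/mL) for 30 min.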
An asterisk follows results filed as active; ? = inconclusive; / = not tested or not shown; [ ] = dose if it differs, or a comment. The call rests on the fitted dose curve; in most records, active means well fitted curve in the direction sought with a large enough effect; inconclusive means small, poorly fitted or top-dose-only effect, or another doubt; inactive means no such curve, though single readings can be large; an effect the other way counts as inactive or inconclusive. Potency means the concentration at half of the fitted maximal effect.

SMILES	VDR inh	PLK1 PBD inh	JMJD2A Tudor inh	L3MBTL1 inh	BAZ2B block	HP1b binding inh
COC(=O)COc1ccc(NC(=O)C(c2ccccc2)c2ccccc2)cc1	9%	6%	-19%	?	?	-3%
C[C@H](N)C(=O)N[C@@H](Cc1ccc(F)cc1)C(=O)N[C@@H](CCCN=C(N)N)C(=O)N[C@@H](CC1CCCCC1)C(=O)N[C@@H](CCCCN=C(N)N)C(=O)N[C@@H](Cc1ccc(O)cc1)C(N)=O	7%	/	/	/	/	/
CCCCC(=O)Nc1sc2c(c1C#N)CC(C)(C)OC2	79µM*	27µM*	45µM*	11%	9%	10%
C/C(=N/NC(=O)c1ccco1)c1cccc(NC(=O)c2ccc(C)o2)c1	-2%	-3%	-15%	-2%	1%	8%
Cc1cc(OCCN2CCC(Cc3ccccc3)CC2)ccc1[N+](=O)[O-]	0%	6%	?	/	?	?
COc1cccc(/C=N/NC(=O)CCn2nnc3ccccc32)c1	-5%	7.5µM*	-31%	8%	8%	6%
Cc1cc(C)c2nc(NNC(=O)c3ccc(S(=O)(=O)N4CCc5ccccc5C4)cc3)sc2c1	7%	-1%	?	?	?	-4%
CCOc1ccc(-c2c(C(=O)N/N=C/C3CC=CCC3)nnn2-c2nonc2N)cc1 (stereo not drawn)	3%	-14%	-21%	/	79µM*	51%
Cc1ccccc1Nc1nc(NCc2ccco2)c2ccccc2n1	12%	-12%	56µM*	/	?	?
O=C(CN(Cc1ccco1)C(=O)CNS(=O)(=O)c1ccc(Cl)cc1)NCc1ccc(F)cc1	-22%	27µM*	-21%[11.4 µM]	/	/	-9%
CCOC(=O)N1CCN(Cc2nc3cc(NC(=O)c4ccccc4OC)ccc3n2C(C)C)CC1	9%	/	50µM*	/	79µM*	24%
C/C(CC(=O)Nc1cc(C)ccn1)=N\NC(=O)c1cccc(C)c1	-17%	-10%	-12%	/	89µM*	18%
CCc1ccc(Nc2n[n+](-c3ccccc3)c(/C=C/c3ccccc3)s2)cc1	/	/	/	-9%	28µM*	/
COc1cc(/C=N/NC(=O)Cc2ccccc2)cc([N+](=O)[O-])c1O	-9%	-5%	-17%	-1%	-34%	13%
Cc1ccc(S(=O)(=O)n2c3ccc(Cl)cc3c3nc(C)sc32)cc1	-14%	27µM*	-11%	6%	-7%	-8%
O=C1NC(=S)N/C1=C\c1ccc(N2CCOCC2)cc1	?	3.8µM*	20µM*	25%	-9%	0%
CCc1ccc(O)c(C(=O)c2cnc3cc(-c4ccc(C)cc4)nn3c2)c1	0%	/	-13%	/	-17%	12%
Cc1ccc(C(=O)Nc2ncn[nH]2)cc1	-13%	1%	?	-11%	50µM*	49%
CC(C)[C@H](/C=C/C[Si](C)(C)C)[C@H](C)C(O)/C=C/CCCOC(=O)C(C)(C)C (stereo partly drawn)	1%	/	-4%	/	/	37%
CC(C)(CO)[C@@H](O)C(=O)NCCCO	-4%	/	/	/	/	/
COc1ccc(C(C)=O)cc1COC(=O)CSCC(=O)Nc1ccc(C)cc1	-16%	-7%	-8%	3%	79µM*	26%
COc1cc(C)c(COc2ncnc3ccccc23)cc1OC	-10%	-16%	-5%	/	4%	1%
Cc1ccccc1-c1nc(C#N)c(N2CCCCC2)o1	-17%	-6%	?	/	22µM*	45µM*
Cc1noc(C)c1COc1ccc(C(=O)OCC(=O)Nc2ccc(C(=O)N(C)C)cc2)cc1	-1%	-13%	3%	3%	1%	9%
O=C(NCc1ccccc1)c1ccc(S(=O)(=O)N2CCCc3ccccc32)cc1	2%	-7%	-28%	-1%	3%	17%
SMILES	VDR inh	PLK1 PBD inh	JMJD2A Tudor inh	L3MBTL1 inh	BAZ2B block	HP1b binding inh
CCOc1ccc(N2C(=O)CNC2=S)cc1	1%	-7%	-9%	6%	-10%	3%
CCOc1cc(/C=C2\N=C(SCC)SC2=O)cc([N+](=O)[O-])c1OC(C)=O	-1%	27µM*	?	-23%	13µM*	?
CNc1cncc(-c2ccoc2)n1	/	-7%	/	/	/	/
COC(=O)c1sc(N2C(=O)C(=O)/C(=C(/O)c3ccc(C)cc3)C2c2ccco2)nc1C (stereo not drawn)	-8%	?	63µM*	/	-31%	-15%
COc1ccc(/C=C2/SC(=S)N(CCC(=O)N3CCN(C)CC3)C2=O)cc1	1%	-10%	-26%	/	-4%	2%
COc1ccc2oc(=O)c(C(=O)N3CCN(C(=O)c4ccccc4)CC3)cc2c1	4%	-4%	-6%	/	3%	22%
Cc1ccc(CN2CCc3nc(Nc4ccc5c(c4)OCCO5)ncc3C2)cc1	7%	/	45µM*	/	40µM*	?

Screening data as filed in PubChem BioAssay.
